# Assay outcomes deposited in PubChem by National Center for Advancing Translational Sciences (NCATS).
# Hits are enriched below; roughly 1.2% of the tested compounds scored in any of these assays.
# EPAC2 agonist = EPAC2 (human) agonism; AID 720711; Q8WZA2; Potency, µM (doses to about 154 µM), for the others: top-dose activation, hits mostly activators; EPAC2 activation, biochemical qHTS; response scale: 100% = 6.5 mM cAMP response; 360,000 compounds, 0.079% hits; also: nearly all actives have a fitted effect of over 50% in size
#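 qHTS, titration series. 100 nM EPAC2 / 250 nM Rap1B-BODIPY-GDP / 50 uM GDP; RT; ex 480/em 540 nm, 5-min reads to 30 min. Norm. to 6.5 mM cAMP = activation.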
# USP1-UAF1 inh = inhibitors of human USP1/UAF1 deubiquitinase. recombinant USP1/UAF1, Ub-Rhodamine cleavage fluorescence. O94782. 390,000 compounds, 0.23% hits. AID 743255. Potency, µM (top dose mostly 57.1 µM), for inactives: at the top dose activity change, negative = inhibition, actives largely listed as inhibitors; also: % is scaled to controls: 0 for no effect and ±100 for the full control effect; nearly all actives have a fitted effect of over 60% in size
#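 USP1/UAF1 complex at 1 nM was preincubated with compound for 15 min at room temperature, then Ub-Rho substrate (150nM final) was added. Fluorescence (480/540 nm) was read kinetically, 6 reads every 60 seconds.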
# EPAC2 antagonist = antagonists of human EPAC2; Q8WZA2; EPAC2 GEF exchange of Rap1B-BODIPY-GDP, fluorescence; Potency, µM (series often up to 114 µM), for inactives: at the top dose activity, negative = inhibition, usual class: inhibitors; 360,000 compounds, 0.18% hits; also: % is scaled to controls: 0 for no effect and ±100 for the full control effect; nearly all actives have a fitted effect of over 45% in size
# EPAC1 ag = EPAC1 (human) agonism; O95398; EPAC1 agonist qHTS, biochemical assay; response scale: 100% = response to 6.5 mM cAMP; Potency, µM (top dose mostly 154 µM), for inactives: at the highest dose activation, most hits filed as activators; 360,000 compounds, 0.073% hits; AID 720707; also: nearly all actives have a fitted effect of over 60% in size
#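 Read-out is the fluorescence drop as BODIPY-GDP leaves Rap1B (480 nm excitation, 540 nm emission), recorded every 5 minutes over 30 minutes. Reactions held 100 nM EPAC1, 250 nM Rap1B–BODIPY-GDP and 50 uM GDP, with 6.5 mM cAMP setting full activation.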
# EPAC1 antagonist = blocks human EPAC1 exchange factor. 360,000 compounds, 0.14% hits. O95398. Potency, µM (top dose mostly 115 µM), for inactives: at the highest dose activity change, negative = inhibition, most hits filed as inhibitors. EPAC1 GEF assay, Rap1b-BODIPY-GDP exchange fluorescence. AID 720709;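 also: plate controls were vehicle for no effect and positive control for full effect; nearly all actives have a fitted effect of over 50% in size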
# VDR inhibitor = inhibitors of human vitamin D receptor. P11473. VDR-SRC2-3 peptide fluorescence polarization, 2 h. 400,000 compounds, 0.93% hits. Potency, µM, for inactives: max response, negative = inhibition, usual class: inhibitors; also: % is scaled to controls: 0 for no effect and ±100 for the full control effect
# Target sequence (P11473 whole entry, looked up): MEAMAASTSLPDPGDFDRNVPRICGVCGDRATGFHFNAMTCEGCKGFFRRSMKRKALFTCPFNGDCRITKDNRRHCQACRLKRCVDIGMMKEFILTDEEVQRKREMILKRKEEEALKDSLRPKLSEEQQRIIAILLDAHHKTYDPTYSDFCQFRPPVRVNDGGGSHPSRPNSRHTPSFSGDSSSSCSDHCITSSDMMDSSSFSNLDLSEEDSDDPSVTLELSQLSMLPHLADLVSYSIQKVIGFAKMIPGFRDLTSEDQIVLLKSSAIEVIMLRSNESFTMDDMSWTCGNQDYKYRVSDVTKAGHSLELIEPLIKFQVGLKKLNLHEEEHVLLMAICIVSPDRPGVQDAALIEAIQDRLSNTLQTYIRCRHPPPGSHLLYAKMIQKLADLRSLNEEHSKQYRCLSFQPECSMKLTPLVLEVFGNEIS
#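 VDR–SRC2-3 interaction, FP format. Cmpds 23 nl via pintool, brief spin, 2 h ambient incubation.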
# An asterisk follows results filed as active; ? = inconclusive; . = not tested or not shown; ! = repeats disagree; [ ] = dose if it differs, or a comment. Calls follow the shape of the dose curve; as a rule, active = well fitted curve in the direction sought with a large enough effect; inconclusive = small, poorly fitted or top-dose-only effect, or another doubt; inactive = no such curve, though single readings can be large; an effect the other way counts as inactive or inconclusive. Potency is read from the fitted curve at half-maximal effect.
SMILES,EPAC2 agonist,USP1-UAF1 inh,EPAC2 antagonist,EPAC1 ag,EPAC1 antagonist,VDR inhibitor
Cc1c(OCc2ccc(C(=O)O)cc2)ccc2c(-c3ccccc3)cc(=O)oc12,0%,?,?,-6%,-16%,79µM*
O=C(/C(=C/c1cccnc1)n1ccnc1)c1ccc(Cl)cc1Cl,5%,-13%,5%,-8%,4%,50µM*
Oc1ccc(NCc2cccs2)cc1,7%,-17%,5%,12%,56µM*,-17%
NS(=O)(=O)c1ccc(N2C(=O)C3CC=CCC3C2=O)cc1 (stereo unspecified),10%,-23%,3%,8%,?,16%
Nc1ccccc1N1C(=O)c2cccc3cccc(c23)C1=O,6%,-16%,2%,-10%,0%,0%
CCOc1cccc(CNc2ccc(O)cc2)c1OCc1ccc(Cl)cc1Cl,-7%,32µM*,?,13%,50µM*,50µM*
COC(=O)C/C=C1\c2ccc3c(c2[C@@H](OC)[C@@H]1C)OCO3,.,.,.,.,.,-3%
CC(C)(C)OC(=O)NS(=O)(=O)Nc1ccccc1Br,.,.,.,.,.,21%
Cc1cccc(NC(=S)NNc2cccc(Cl)c2)c1,21%,-23%,-5%,9%,-15%,28µM*
O=C(Nc1ccccc1)N(Cc1c[nH]c2ccccc12)C1CCCCCC1,.,-19%,.,.,.,-7%
N#Cc1ccc(/C=C\c2nccc3c2[nH]c2ccccc23)cc1,12%,22µM*,?,?,-7%,12%
COc1ccccc1/C=C1\SC(=S)N(NS(=O)(=O)c2ccc(C)cc2)C1=O,8%,-25%,?,-4%,79µM*,-3%
O=S(=O)(c1ccc(Br)cc1)c1nnn2c1nc(Nc1cccc(C(F)(F)F)c1)c1sccc12,.,?,.,.,.,17%
COc1cc(/C=C/C(=O)N2C(=O)c3cccc(N)c3C2=O)cc(OC)c1OC,12%,-7%,-2%,6%,5%,41%
CC1CN(C(=O)CCC(=O)NCc2ccccc2)c2ccccc2S1 (stereo unspecified),14%,-24%,50µM*,0%,10%,5%
N#Cc1c(NC(=O)c2ccccc2Cl)n(Cc2ccccc2)c2nc3ccccc3nc12,-15%,25µM*,45µM*,-7%,35µM*,?
C/C(CCC1CC(C)OC1=O)=N/Nc1nc(-c2ccccc2)cs1 (stereo unspecified),9%,-17%,-7%,2%,-28%,45µM*
COc1ccccc1CNC(=O)c1cc2sccc2n1Cc1ccc(F)cc1,.,-23%,.,.,.,89µM*
O=C(C#Cc1ccccc1)c1ccc([N+](=O)[O-])cc1,13%,-21%,-2%,5%,?,14µM*
Cc1cc(O)c(CN2CCN(c3ccccc3)CC2)c2oc(=O)cc(C)c12,.,-28%,.,.,.,9%
CC(C)CCn1c(=O)c2sccc2n2c(CCCC(=O)NCCc3ccccc3)nnc12,.,-1%,.,.,.,17%
COc1cc2oc(=O)c3c4c(cc5ccc(c1CCN(C)C)c2c53)OCO4,.,.,.,.,.,40µM*
COC(=O)C(C(=O)OC)[C@@H](NC(=O)OCc1ccccc1)c1ccccc1,.,.,.,.,.,15%
CCSc1nnc([C@H](Cc2ccccc2)NC(=O)OC(C)(C)C)o1,-12%,6%,-9%,12%,-8%,-10%
CN(C)S(=O)(=O)c1cccc(-c2nn(-c3ccccc3)cc2/C=C(\C#N)c2nc3ccccc3[nH]2)c1,5%,-18%,1%,5%,1%,0%
SMILES,EPAC2 agonist,USP1-UAF1 inh,EPAC2 antagonist,EPAC1 ag,EPAC1 antagonist,VDR inhibitor
CCc1c2c(nc3ccc4c(c13)OCCO4)-c1nc3ccccc3c(=O)n1C2,.,.,.,.,.,-12%
CCOC(=O)c1c(NC(=O)c2ccccc2Br)sc2c1CCc1ccccc1-2,4%,-18%,-5%,6%,4%,79µM*
O=C(/C=C/c1ccc([N+](=O)[O-])cc1)c1ccccc(=O)c1O,-14%,-8%,-3%,-7%,-14%,25µM*
Cc1cnc(CNc2cc(-c3ccoc3)ncn2)cn1,.,.,.,.,.,45µM*
Oc1c(CN2CCOCC2)cc(CN2CCOCC2)c(O)c1O,8%,?,9%,1%,-10%,20µM*
Cc1cccn2c(=O)c(/C=C(\C#N)c3nc4ccccc4n3C)c(Oc3ccc(Br)cc3)nc12,.,?,.,.,.,-8%
O=C(NNc1cc(N2CCOCC2)nc(N2CCOCC2)n1)c1ccc(Cl)c(Cl)c1,3%,-12%,-11%,1%,7%,18%
CC(C)(C)Nc1oc(-c2ccccc2)nc1-c1cccc2ccccc12,.,.,.,.,.,9%
CC(=O)NCCNc1nc(-c2cccnc2)nc2ccccc12,.,.,.,.,.,-22%
CC(CCC(C)C(C)(C)C)[C@@H]1CC[C@H]2C3C[C@H](OS(O)(=S)=S)[C@H]4C[C@H](OS(O)(=S)=S)[C@@H](OS(O)(=S)=S)C[C@]4(C)[C@H]3CC[C@]12C (stereo partly specified) (tested in a mixture with another compound),25%,18µM*,20µM*,-16%,16µM*,22µM*
Cn1cnc([N+](=O)[O-])c1S(=O)(=O)Oc1ccc(Cl)cc1,9%,?,-2%,-4%,-14%,25µM*
O=C(O)c1cc(Cl)c2ccccc2c1O,-3%,-17%,-12%,3%,6%,-13%
Nc1ccc(N(CCO)CCO)cc1,9%,8.9µM*,16%,16%,11%,?
CCNc1nc(NCC)n2c(SCC(=O)Nc3ccc(CC)cc3)nnc2n1,-1%,-11%,-7%,1%,-3%,50µM*
